# From PubChem BioAssay (NCATS)
# “And” between values parts separate entries of the source, which are not always exact repeats. Equal values may be shown once. Results filed as inconclusive are left out. The source made the active and inactive calls. Unless noted, calls follow the shape of the dose curve; as a rule, active = well fitted curve in the direction sought with a large enough effect; inconclusive = small, poorly fitted or top-dose-only effect, or another doubt; inactive = no such curve, though single readings can be large; an effect the other way counts as inactive or inconclusive.
# How the values were obtained:
# [1] = molecular target: Glutaminase kidney isoform, mitochondrial (Homo sapiens) (UniProt O94925); test: qHTS for Inhibitors of Glutaminase (GLS): LOPAC Validation (AID 624146); also: potency is read from the fitted curve at half-maximal effect; nearly all actives have a fitted effect of over 60% in size
# Outline: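 hKGA in 45 mM KH2PO4 pH 8.2, 0.02% Tween-20 with pin-transferred compounds; 1 mM L-glutamine (stock) plus glutamate oxidase/HRP/Amplex Red coupling added. Fluorescence read initially and after 30 min at RT.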
# [2] = qHTS of Trypanosoma Brucei Inhibitors: LOPAC Validation (AID 624147); also: 0% is about no effect
# Outline: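 Screened from lowest to highest concentration, compounds were pinned into TbPYK/substrate mixtures, and ADP (130 uM final) was added. Plates sat at room temperature for 45 min prior to Kinase-Glo Plus detection by luminescence.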
# [3] = molecular target: Glucagon-like peptide 1 receptor (Homo sapiens) (UniProt P43220); test: qHTS of GLP-1 Receptor Agonists: LOPAC Validation (AID 624148);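 also: 0% is about no effect; higher luminescence signal means agonism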
# Outline: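 HEK293 cells stably co-expressing GLP-1R and a cAMP-responsive luciferase reporter, plated 12 hours before compound, then incubated 4-6 hr at 37 deg C. Luminescence read 12 min after detection reagent.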
# [4] = qHTS of Nrf2 Activators: LOPAC Validation (AID 624149); also: 0% is about no effect
# Outline: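 ARE reporter activation measured in AREc32 firefly luciferase cells after 24 hr compound exposure; Steady-Glo luminescence.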
# [5] = HTS Assay for Allosteric Antagonists of the Human D2 Dopamine Receptor: Hit Validation in HTRF (AID 624455); also: potency is read from the fitted curve at half-maximal effect;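 also: stable D1 dopamine receptor cell line scored for blocking the D1 response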
# Outline: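 Signal from an HTRF read-out in D1-expressing stable cells gave hit activity as inhibition of the D1 response.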
# [6] = Cell Proliferation Assay against the HBL1 Cell Line (AID 651646); conditions: HBL1 DLBCL cells; at 46.1 µM (top of the series) unless noted;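 also: cells exposed to compound for 48 h before reading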
# Outline: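 HBL1 ABC DLBCL cells, 500/well in RPMI with 5% FBS, treated for 48 h at 37C. Viability read by CellTiter-Glo luminescence, normalized to DMSO as 100% and 9.2 uM bortezomib as 0%.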
# [7] = qHTS Assay for Identification of Small Molecule Antagonists for NFkB Signaling Pathway. (AID 624479; calls by dose curve;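 also: pathway stimulated with TNF alpha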; also: potency is read from the fitted curve at half-maximal effect)
# [8] = qHTS assay for small molecule agonists of the antioxidant response element (ARE) signaling pathway (AID 651741; active = well fitted activation curve with a large enough effect in the signal ratio; the % refers to the signal ratio; also: potency is read from the fitted curve at half-maximal effect; as to activation: % of control where 0% means no effect)
# Outline: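 HepG2 ARE-bla cells plated at 2,000 cells/well and incubated 5 h at 37 C/5% CO2 received 23 nL compound in DMSO. After 16 h at 37 C, LiveBLAzer B/G FRET substrate was applied for 2 h at room temperature and fluorescence read.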
# [9] = qHTS assay for small molecule activators of the p53 signaling pathway (AID 651743; active = well fitted activation curve with a large enough effect in the signal ratio, not every such curve was filed as active; the % refers to the signal ratio; also: % of control where 0% means no effect); conditions: HCT-116 p53RE-bla, beta-lactamase FRET ratio, 16 h; activation: stronger effect = higher value
# Outline: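 HCT-116 p53RE-bla, 4,000 cells/well; 5 h settle; cpd/DMSO 16 h, 37 C; LiveBLAzer B/G 2 h RT; fluorescence intensity.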
# [10] = Cytotoxicity counterscreen for NFkB agonists and antagonists (AID 624476);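 also: cells exposed to compound for 48 hours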; also: potency is read from the fitted curve at half-maximal effect
# [11] = qHTS Assay for Identification of Small Molecule Agonists for NFkB Signaling Pathway. (AID 624478);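 also: compounds tested together with TNF alpha at its EC50 of 10 pM; 0% is about no effect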
# Outline: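 Cells carrying an NFkB response element-driven beta-lactamase gene are co-treated with compound and 10 pM TNF alpha for 5 h, and reporter activity is then read as 460 and 530 nm fluorescence.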
# [12] = Cell Proliferation Assay against the TMD8 Cell Line (Caspase readout at 8 hrs) (AID 651713); also: potency is read from the fitted curve at half-maximal effect
# Outline: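 Percent activity derived from Caspase-Glo signal, DMSO set to 0% and bortezomib (9.2 uM final) to 100%. TMD8 cells were exposed to compound for 8 h in RPMI with 5% FBS.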
# [13] = Cell Proliferation Assay against the TMD8 Cell Line (Caspase readout at 16 hrs) (AID 651712); also: potency is read from the fitted curve at half-maximal effect
# Outline: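 TMD8 cells in RPMI with 5% FBS were treated with compound for 16 h at 37 C, then caspase 3/7 activation was read by Caspase-Glo luminescence. Percent activity was scaled to DMSO (0%) and 9.2 uM bortezomib final (100%).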
# [14] = qHTS assay for small molecule activators of the nuclear factor-kappa B (NF-kB) signaling pathway (AID 651749; active = well fitted activation curve with a large enough effect in the signal ratio; the % refers to the signal ratio; also: % of control where 0% means no effect); conditions: NF-kB-bla ME-180 cells, beta-lactamase FRET ratio, 16 h; stronger effect = higher value
# Outline: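 Incubation lasted 16 hr at 37C in 5% CO2 after 23 nL compound addition to ME-180 NF-kB-bla cells. Activation appears as beta-lactamase-mediated FRET loss.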
# [15] = qHTS assay for small molecule disruptors of the mitochondrial membrane potential - 5 hr assay (AID 651755; calls by dose curve; also: nearly all actives have a fitted effect of over 40% in size; also: potency is read from the fitted curve at half-maximal effect)
# Outline: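 HepG2 cells (2,000/well), attached overnight, exposed to compound 5 hr at 37C, then Mito-MPS dye 30 min. Fluorescence read for monomers (490/535 nm) and aggregates (540/590 nm).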
# [16] = molecular target: Tumor necrosis factor (Homo sapiens) (UniProt P01375); test: qHTS assay to identify small molecules that stimulate Tumor Necrosis Factor-alpha (TNF-alpha) secretion (AID 651757; active = well fitted curve in the direction sought with a large enough effect in the signal ratio; the % refers to the signal ratio; also: 0% is about no effect)
# Outline: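 Secreted TNF-alpha from compound-treated THP-1 cells (17 hrs, 37 C) was quantified with a homogeneous time-resolved fluorescence antibody assay.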
# [17] = qHTS assay to identify small molecules that stimulate interleukin-8 (IL-8) secretion (AID 651758; active = well fitted activation curve with a large enough effect in the signal ratio; the % refers to the signal ratio; also: 0% is about no effect)
# Outline: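 THP-1 cells (2000/well) exposed to compound 16 h at 37 C; secreted IL-8 then detected by HTRF with cryptate- and XL665-labelled anti-IL-8 antibody pair after 1-3 h at room temperature.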
# Chain of Glucagon-like peptide 1 receptor (Homo sapiens) (P43220 whole entry, looked up): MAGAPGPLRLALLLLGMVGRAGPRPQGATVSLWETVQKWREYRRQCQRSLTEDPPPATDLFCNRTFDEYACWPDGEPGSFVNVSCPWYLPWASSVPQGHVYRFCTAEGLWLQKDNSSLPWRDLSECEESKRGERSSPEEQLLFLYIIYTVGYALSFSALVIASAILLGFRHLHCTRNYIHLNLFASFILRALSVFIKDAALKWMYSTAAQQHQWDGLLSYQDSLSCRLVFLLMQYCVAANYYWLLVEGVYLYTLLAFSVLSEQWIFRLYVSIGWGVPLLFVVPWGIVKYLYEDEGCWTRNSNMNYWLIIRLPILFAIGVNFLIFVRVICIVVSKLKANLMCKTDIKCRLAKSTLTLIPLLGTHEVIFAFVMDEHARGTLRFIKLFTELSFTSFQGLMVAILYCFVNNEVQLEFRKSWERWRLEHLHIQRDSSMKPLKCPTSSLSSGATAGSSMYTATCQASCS
# Chain of Tumor necrosis factor (Homo sapiens) (P01375 whole entry, looked up): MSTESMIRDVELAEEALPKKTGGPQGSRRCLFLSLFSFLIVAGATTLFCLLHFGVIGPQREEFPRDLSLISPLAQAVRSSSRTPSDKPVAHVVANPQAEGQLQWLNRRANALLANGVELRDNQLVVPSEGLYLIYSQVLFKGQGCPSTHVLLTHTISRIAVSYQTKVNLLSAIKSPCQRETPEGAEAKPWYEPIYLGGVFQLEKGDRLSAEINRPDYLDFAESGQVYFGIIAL
# Chain of Glutaminase kidney isoform, mitochondrial (Homo sapiens) (O94925 whole entry, looked up, canonical isoform): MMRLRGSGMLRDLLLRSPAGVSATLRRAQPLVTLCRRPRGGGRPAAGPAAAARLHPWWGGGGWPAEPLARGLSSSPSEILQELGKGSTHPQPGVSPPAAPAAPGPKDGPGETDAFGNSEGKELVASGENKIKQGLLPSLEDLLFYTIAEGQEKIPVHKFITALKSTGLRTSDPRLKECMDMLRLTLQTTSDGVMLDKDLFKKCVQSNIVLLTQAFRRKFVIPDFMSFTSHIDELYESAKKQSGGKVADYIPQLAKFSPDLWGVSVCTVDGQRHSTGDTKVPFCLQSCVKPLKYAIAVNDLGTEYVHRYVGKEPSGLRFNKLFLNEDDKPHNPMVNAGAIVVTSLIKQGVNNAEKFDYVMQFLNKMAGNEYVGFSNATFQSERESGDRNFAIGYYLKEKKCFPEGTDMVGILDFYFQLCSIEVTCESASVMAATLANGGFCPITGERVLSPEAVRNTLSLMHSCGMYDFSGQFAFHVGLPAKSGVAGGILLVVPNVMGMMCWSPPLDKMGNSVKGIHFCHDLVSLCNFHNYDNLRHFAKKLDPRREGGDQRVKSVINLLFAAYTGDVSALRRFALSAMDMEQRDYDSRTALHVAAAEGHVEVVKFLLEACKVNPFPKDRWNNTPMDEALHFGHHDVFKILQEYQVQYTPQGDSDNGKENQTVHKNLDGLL
smiles,measurement,setting,value
Oc1ccc2c3c1O[C@H]1c4[nH]c5c(c4C[C@@]4(O)[C@@H](C2)N(CC2CC2)CC[C@]314)C[C@@]1(O)[C@H]2Cc3ccc(O)c4c3[C@@]1(CCN2CC1CC1)[C@H]5O4,Potency,[1],12.6 µM (active)
same,outcome,[2],inactive
same,outcome,[3],inactive
same,outcome,[4],inactive
same,Potency,[5],inactive
COc1cc2c(cc1O)CC[C@@H]1[C@@H]2CC[C@]2(C)[C@@H](O)CC[C@@H]12,"viability, percent of control",[6],37.3%
C[C@@]12O[C@@H](C[C@]1(O)CO)n1c3ccccc3c3c4c(c5c6ccccc6n2c5c31)CNC4=O,Potency,[7],1.49 µM (active)
O=S(=O)(O)C(F)(F)C(F)(F)C(F)(F)C(F)(F)C(F)(F)C(F)(F)C(F)(F)C(F)(F)F,Potency,[8],inactive
same,activation,[9],-2.58% (inactive) and 0.715% (inactive)
COCCn1c2c([n+](Cc3cnccn3)c1C)C(=O)c1ccccc1C2=O,Potency,[7],0.0047 µM (active)
O=C(Oc1ccc([N+](=O)[O-])cc1)N1CCC(C(O)(c2ccc3c(c2)OCO3)c2ccc3c(c2)OCO3)CC1,Potency,[10],inactive
same,outcome,[11],inactive
same,Potency,[7],inactive
same,"viability, percent of control",[6],72%
same,Potency,[12],inactive
CCOc1ccc(Nc2nc(-c3c(C)nc4ccccn34)cs2)cc1,Potency,[7],0.335 µM (active)
Cc1nc(-c2ccc(-c3ccc(C(=O)N4CCc5cc6c(cc54)C4(CCN(C)CC4)CO6)cc3)c(C)c2)no1,Potency,[10],inactive
same,outcome,[11],inactive
same,"viability, percent of control",[6],1.18%
NC1CCc2cc(O)c(O)cc2C1 (stereo unspecified),outcome,[3],inactive
same,outcome,[4],inactive
same,Potency,[5],16.4 nM (active)
CC[C@H](CO)Nc1nc(NCc2ccccc2)c2ncn(C(C)C)c2n1,Potency,[7],11.9 µM (active)
Cc1c(C(=O)Nc2cccc(C(F)(F)F)c2)cc(-c2ccccc2)n1CCCN1CCOCC1,Potency,[10],inactive
same,outcome,[11],inactive
same,"viability, percent of control",[6],18.7%
CC(=O)Nc1ccc(OC[C@](C)(O)C(=O)Nc2ccc([N+](=O)[O-])c(C(F)(F)F)c2)cc1,Potency,[10],inactive
same,outcome,[11],inactive
same,Potency,[7],inactive
same,"viability, percent of control",[6],96.7%
same,Potency,[13],inactive
same,Potency,[12],inactive
[Cl][In]([Cl])[Cl],Potency,[8],29.8 µM (active)
O=[N+]([O-])/N=C1\NCCN1Cc1ccc(Cl)nc1,Potency,[8],inactive
Cc1cnc(Nc2ccc(F)cc2Cl)nc1-c1c[nH]c(C(=O)N[C@H](CO)c2cccc(Cl)c2)c1,Potency,[10],26.4 µM (active)
same,Potency,[7],16.8 µM (active)
CC[C@@H](C(=O)O)C1CC[C@H](C)C([C@@H](C)[C@H](O)[C@H](C)C(=O)[C@H](CC)C2O[C@]3(C=C[C@@H](O)[C@]4(CC[C@@](C)(C5CC[C@](O)(CC)[C@H](C)O5)O4)O3)[C@H](C)C[C@@H]2C)O1 (stereo partly specified),Potency,[10],8.33 µM (active)
same,Potency,[7],11.9 µM (active)
CO/C=C(/C(=O)OC)c1ccccc1Oc1cc(Oc2ccccc2C#N)ncn1,Potency,[8],13.7 µM (active)
same,activation,[9],25% (inactive)
Cc1nc2cnc3ccc(C#Cc4cccnc4)cc3c2n1-c1ccc(C(C)(C)C#N)cc1,Potency,[7],18.8 µM (active)
Cc1ccccc1-n1c(Cn2cnc3c(N)ncnc32)nc2cccc(C)c2c1=O,Potency,[10],13.2 µM (active)
same,outcome,[11],inactive
same,Potency,[7],inactive
same,"viability, percent of control",[6],62.6%
Cc1c(C(=O)c2cccc3ccccc23)c2cccc3c2n1[C@H](CN1CCOCC1)CO3,outcome,[2],inactive
same,outcome,[3],inactive
same,outcome,[4],inactive
same,Potency,[5],inactive
Nc1ccc(N=Nc2ccccc2)cc1,Potency,[8],27.3 µM (active)
same,activation,[9],-2.42% (inactive)
CO[C@H]1C=CC=C(C)C(=O)NC2=CC(=O)C(NCCN(C)C)=C(C[C@@H](C)C[C@H](OC)[C@@H](O)[C@@H](C)C=C(C)[C@@H]1OC(N)=O)C2=O,Potency,[10],20.9 µM (active)
same,Potency,[7],0.0008 µM (active)
CCCCC(CC)COC(=O)c1ccccc1C(=O)O (stereo unspecified),Potency,[8],54.5 µM (active)
CC(C)[C@]12O[C@H]1[C@@H]1O[C@]13[C@]1(O[C@H]1C[C@H]1C4=C(CC[C@@]13C)C(=O)OC4)[C@@H]2O,Potency,[10],0.0332 µM (active)
same,outcome,[11],inactive
same,Potency,[7],0.0335 µM (active)
same,"viability, percent of control",[6],35%
same,Potency,[13],13.2 nM (active)
same,Potency,[12],0.132 µM (active)
Nc1nc(-c2nn(Cc3ccccc3F)c3ncccc23)nc(N)c1N1CCOCC1,"viability, percent of control",[6],114%
CC1=NN=C(c2ccc(N)cc2)c2cc3c(cc2C1)OCO3,outcome,[2],inactive
same,outcome,[3],inactive
same,outcome,[4],inactive
same,Potency,[5],inactive
O=C(Nc1cc(C(F)(F)F)cc(C(F)(F)F)c1)c1cc(Cl)ccc1O,Potency,[7],14.9 µM (active)
CNCCc1c[nH]c2ccc(O)cc12,outcome,[2],inactive
same,outcome,[3],inactive
same,outcome,[4],inactive
same,Potency,[5],inactive
CC(C)(C)C(O)C(Oc1ccc(Cl)cc1)n1cncn1 (stereo unspecified),Potency,[8],inactive
same,activation,[9],-1.72% (inactive)
same,activation,[14],-0.211% (inactive)
C=CCON=C(C[C@H]1O[C@@H]2O[C@]3(C)CC[C@@H]4[C@H](C)CC[C@@H]([C@H]1C)[C@@]24OO3)[C@H]1O[C@@H]2O[C@]3(C)CC[C@H]4[C@H](C)CC[C@@H]([C@@H]1C)[C@@]24OO3,outcome,[11],inactive
same,Potency,[7],16.8 µM (active)
same,"viability, percent of control",[6],30.4%
same,Potency,[13],83.3 nM (active)
same,Potency,[12],inactive
CC1CC(C)C(=O)C(C(O)CC2CC(=O)NC(=O)C2)C1 (stereo unspecified),Potency,[10],inactive
same,outcome,[11],inactive
same,Potency,[7],1.09 µM (active)
same,"viability, percent of control",[6],43.6% [at 92.2 µM]
same,Potency,[13],1910 nM (active)
same,Potency,[12],17.1 µM (active)
C1=CCOCc2cc(ccc2OCCN2CCCC2)Nc2nccc(n2)-c2cccc(c2)OCC1,Potency,[7],0.943 µM (active)
CC(C)(C)c1[nH]cnc1C=c1[nH]c(=O)c(=Cc2ccccc2)[nH]c1=O,Potency,[10],18.7 µM (active)
same,Potency,[7],16.8 µM (active)
same,Potency,[13],23.5 nM (active)
same,Potency,[12],0.059 µM (active)
c1cc(-c2cnn3cc(-c4ccc(OCCN5CCCCC5)cc4)cnc23)ccn1,Potency,[7],9.43 µM (active)
same,Potency,[12],23.5 µM (active)
COc1nn(CSP(=S)(OC)OC)c(=O)s1,Potency,[8],inactive
same,activation,[9],0.0507% (inactive)
same,activation,[14],-0.901% (inactive)
Nc1ccc(Cl)cc1,activation,[9],-2.94% (inactive)
same,Potency,[15],inactive
same,outcome,[16],inactive
CC(C)Oc1cccc(NC(=O)c2ccccc2C(F)(F)F)c1,activation,[9],-2.47% (inactive)
same,activation,[14],1.81% (inactive)
CCCN(CCC)c1c([N+](=O)[O-])cc(S(N)(=O)=O)cc1[N+](=O)[O-],Potency,[8],61.1 µM (active)
same,activation,[14],-2.96% (inactive)
Nc1ccc([N+](=O)[O-])cc1,activation,[9],0.0042% (inactive)
same,activation,[14],-0.186% (inactive)
same,outcome,[16],inactive
same,outcome,[17],inactive
Nc1ccc(Cl)cc1N,Potency,[8],4.22 µM (active) and 27.3 µM (active)
same,activation,[9],1.69% (inactive) and 0.406% (inactive)
same,activation,[14],0.983% (inactive) and -0.776% (inactive)
same,Potency,[15],13.3 µM (active)
O=C(O)COc1nc(Cl)c(Cl)cc1Cl,activation,[9],1.93% (inactive)
same,activation,[14],0.434% (inactive)
ClC1=C(Cl)[C@]2(Cl)[C@@H]3[C@@H]4C[C@@H]([C@H]5O[C@@H]45)[C@@H]3[C@@]1(Cl)C2(Cl)Cl,Potency,[8],54.5 µM (active)
same,activation,[9],-1.42% (inactive)
same,activation,[14],5.88% (inactive)
OCCCBr,activation,[9],1.31% (inactive)
same,activation,[14],-0.539% (inactive)
same,outcome,[16],inactive
CCOP(=O)(NC(C)C)Oc1ccc(SC)c(C)c1 (stereo unspecified),activation,[9],-4.79% (inactive) and -0.487% (inactive)
same,activation,[14],-0.0757% (inactive) and -0.702% (inactive)
same,outcome,[16],inactive
same,outcome,[17],inactive
